In the supplement of paper PMC12669032:
Values without a mark were called inactive.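 How the source made its calls: active = AUC reduced over 20% with Padj below 0.05 in at least 2 of 3 replicates; inactive = otherwise.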

Each molecule was assayed on Bifidobacterium longum subsp. longum (assay: growth AUC relative to DMSO control (median of replicates) (fraction); higher = more growth (less inhibition), active = hit call of the paper). Settings: 20 µM; 24 h.
Outline: (§1)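 In round-bottom 96-well plates sealed with pierced gas-permeable seals, gut bacterial monocultures in mGAM were grown anaerobically at 37 °C from OD600 0.05 with 20 µM compound (1% DMSO). OD600 readings were taken hourly for 24 h, and the minimum OD was set to 0. Area under the growth curve was then normalised to the plate median of solvent-only wells, or to row and column medians on the industrial chemical plate. The value given is the median of three biological replicates grown on separate days.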

| Structure (SMILES) | growth AUC |
| --- | --- |
| C=CCOC(Cn1ccnc1)c1ccc(Cl)cc1Cl.O=S(=O)(O)O (stereo not drawn) | 0.843 |
| c1ccc(-c2ccccc2)cc1 | 1.03 |
| CCOC(=O)C(SP(=S)(OC)OC)c1ccccc1 (stereo not drawn) | 1 |
| Nc1nc(N)nc(Cl)n1 | 1.01 |
| NC(=O)/N=C1/SCCN1Cc1ccc(Cl)nc1 | 1.03 |
| CON(C)C(=O)Nc1ccc(Br)c(Cl)c1 | 0.946 |
| CC(C)C(C(=O)OC(C#N)c1cccc(Oc2ccccc2)c1)c1ccc(OC(F)F)cc1 (stereo not drawn) | 0.965 |
| O=[N+]([O-])c1c(Cl)c(Cl)cc(Cl)c1Cl | 0.98 |
| Clc1ccc(C2(Cn3cncn3)CC(Br)CO2)c(Cl)c1 (stereo not drawn) | 0.896 |
| CC(C)N1C(=O)N(c2ccccc2)CSC1=NC(C)(C)C | 0.99 |
| CNC1=C(c2cccc(C(F)(F)F)c2)C(=O)C(c2ccccc2)O1 (stereo not drawn) | 0.888 |
| CCOP(=S)(OCC)Oc1cc(C)nc(C(C)C)n1 | 0.972 |
| CCOP(=S)(OCC)SCS(=O)(=O)C(C)(C)C | 0.966 |
| COc1nc(C)nc(NC(=O)NS(=O)(=O)c2ccccc2Cl)n1 | 0.938 |
| CCOP(=S)(OCC)Oc1cnccn1 | 1.04 |
| O=c1[nH]c2c(c(=O)n1C1CCCCC1)CCC2 | 0.963 |
| COC[C@H](C)N(C(=O)CCl)c1c(C)csc1C | 1.04 |
| CC(C)N(C(=O)CCl)c1ccccc1 | 0.946 |
| ClC1=C(Cl)C2(Cl)C(CBr)CC1(Cl)C2(Cl)Cl (stereo not drawn) | 1.01 |
| COC(=O)COc1cc(Cl)c(Cl)cc1Cl | 0.906 |

| Structure (SMILES) | growth AUC |
| --- | --- |
| COP(=S)(OC)Oc1ccc([N+](=O)[O-])c(C)c1 | 1.04 |
| COC(=O)C(C)N(C(=O)c1ccco1)c1c(C)cccc1C (stereo not drawn) | 1.1 |
| Cc1ccc(N(SC(F)(Cl)Cl)S(=O)(=O)N(C)C)cc1 | 1.03 |
| CCOC(=O)CC(SP(=O)(OC)OC)C(=O)OCC (stereo not drawn) | 0.996 |
| COc1cc(OC)nc(NC(=O)NS(=O)(=O)c2ncccc2C(F)(F)F)n1 | 1 |
| c1ccc2c(c1)cc1ccc3cccc4ccc2c1c34 | 1.09 |
| CS(=O)(=O)c1cc(C(F)(F)F)ccc1C(=O)c1cnoc1C1CC1 | 0.982 |
| O=C(NC(=O)c1c(F)cccc1F)Nc1ccc(CO/N=C(\c2ccc(Cl)cc2)C2CC2)cc1 | 0.959 |
| CNC(=O)Oc1cc(C)c(S(C)(=O)=O)c(C)c1 | 0.985 |
| O=C(O)c1ccc(=O)[nH]c1 | 1 |
| N#Cc1c[nH]cc1-c1cccc(Cl)c1Cl | 1.09 |
| CCOP(=S)(OCC)SCS(=O)CC (stereo not drawn) | 1.03 |
| CNC(=O)O/N=C/C(C)(C)S(C)(=O)=O | 1.05 |
| COc1nc(NC(C)C)nc(NC(C)C)n1 | 1.02 |
| CC(=O)O.CC(=O)O.CC(=O)O.NC(N)=NCCCCCCCCNCCCCCCCCN=C(N)N | 0.195 (active) |
| OCC1C(CO)C2(Cl)C(Cl)=C(Cl)C1(Cl)C2(Cl)Cl (stereo not drawn) | 1.04 |
| Nc1cc(Cl)cc(C(=O)O)c1Cl | 1.04 |
| N#Cc1nn(-c2c(Cl)cc(C(F)(F)F)cc2Cl)c(N)c1S(=O)C(F)(F)F (stereo not drawn) | 0.951 |
| O=[N+]([O-])c1ccccc1 | 1.06 |

Each molecule was assayed on Clostridium difficile in the same assay as above. Settings: 20 µM; 24 h.
Outline: as §1

| Structure (SMILES) | growth AUC |
| --- | --- |
| C=CCOC(Cn1ccnc1)c1ccc(Cl)cc1Cl.O=S(=O)(O)O (stereo not drawn) | 0.884 |
| c1ccc(-c2ccccc2)cc1 | 0.948 |
| CCOC(=O)C(SP(=S)(OC)OC)c1ccccc1 (stereo not drawn) | 1.04 |
| Nc1nc(N)nc(Cl)n1 | 1.03 |
| NC(=O)/N=C1/SCCN1Cc1ccc(Cl)nc1 | 1 |
| CON(C)C(=O)Nc1ccc(Br)c(Cl)c1 | 0.996 |
| CC(C)C(C(=O)OC(C#N)c1cccc(Oc2ccccc2)c1)c1ccc(OC(F)F)cc1 (stereo not drawn) | 1.01 |
| O=[N+]([O-])c1c(Cl)c(Cl)cc(Cl)c1Cl | 1.02 |
| Clc1ccc(C2(Cn3cncn3)CC(Br)CO2)c(Cl)c1 (stereo not drawn) | 0.978 |
| CC(C)N1C(=O)N(c2ccccc2)CSC1=NC(C)(C)C | 1.02 |
| CNC1=C(c2cccc(C(F)(F)F)c2)C(=O)C(c2ccccc2)O1 (stereo not drawn) | 1.08 |
| CCOP(=S)(OCC)Oc1cc(C)nc(C(C)C)n1 | 1.02 |
| CCOP(=S)(OCC)SCS(=O)(=O)C(C)(C)C | 0.98 |
| COc1nc(C)nc(NC(=O)NS(=O)(=O)c2ccccc2Cl)n1 | 1.02 |
| CCOP(=S)(OCC)Oc1cnccn1 | 0.974 |
| O=c1[nH]c2c(c(=O)n1C1CCCCC1)CCC2 | 0.972 |
| COC[C@H](C)N(C(=O)CCl)c1c(C)csc1C | 0.976 |
| CC(C)N(C(=O)CCl)c1ccccc1 | 0.965 |
| ClC1=C(Cl)C2(Cl)C(CBr)CC1(Cl)C2(Cl)Cl (stereo not drawn) | 0.985 |
| COC(=O)COc1cc(Cl)c(Cl)cc1Cl | 1.01 |

| Structure (SMILES) | growth AUC |
| --- | --- |
| COP(=S)(OC)Oc1ccc([N+](=O)[O-])c(C)c1 | 0.988 |
| COC(=O)C(C)N(C(=O)c1ccco1)c1c(C)cccc1C (stereo not drawn) | 0.941 |
| Cc1ccc(N(SC(F)(Cl)Cl)S(=O)(=O)N(C)C)cc1 | 0.991 |
| CCOC(=O)CC(SP(=O)(OC)OC)C(=O)OCC (stereo not drawn) | 0.952 |
| COc1cc(OC)nc(NC(=O)NS(=O)(=O)c2ncccc2C(F)(F)F)n1 | 1.02 |
| c1ccc2c(c1)cc1ccc3cccc4ccc2c1c34 | 0.983 |
| CS(=O)(=O)c1cc(C(F)(F)F)ccc1C(=O)c1cnoc1C1CC1 | 1.05 |
| O=C(NC(=O)c1c(F)cccc1F)Nc1ccc(CO/N=C(\c2ccc(Cl)cc2)C2CC2)cc1 | 0.983 |
| CNC(=O)Oc1cc(C)c(S(C)(=O)=O)c(C)c1 | 0.998 |
| O=C(O)c1ccc(=O)[nH]c1 | 1.01 |
| N#Cc1c[nH]cc1-c1cccc(Cl)c1Cl | 0.901 |
| CCOP(=S)(OCC)SCS(=O)CC (stereo not drawn) | 0.972 |
| CNC(=O)O/N=C/C(C)(C)S(C)(=O)=O | 0.966 |
| COc1nc(NC(C)C)nc(NC(C)C)n1 | 0.98 |
| CC(=O)O.CC(=O)O.CC(=O)O.NC(N)=NCCCCCCCCNCCCCCCCCN=C(N)N | 0.869 |
| OCC1C(CO)C2(Cl)C(Cl)=C(Cl)C1(Cl)C2(Cl)Cl (stereo not drawn) | 0.901 |
| Nc1cc(Cl)cc(C(=O)O)c1Cl | 1.01 |
| N#Cc1nn(-c2c(Cl)cc(C(F)(F)F)cc2Cl)c(N)c1S(=O)C(F)(F)F (stereo not drawn) | 0.966 |
| O=[N+]([O-])c1ccccc1 | 1.01 |
